Sampled rows, rich in hits. Any-hit rate of the full collection: about 4.7%.
TROY NFkB inh: inhibitors of TROY-driven NF-kB signaling, primary screen, Q293 LMP1-TROYcd cells, NF-kB luciferase, uHTS. AID 1347056, 2019. inhibition, % at 10 µM. 360,000 compounds, 0.98% hits. Q293 LMP1-TROYcd NF-kB luciferase reporter, 4 h;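 active = compounds whose plate-normalised and pattern-corrected inhibition of the luciferase reporter signal at the single screening dose is 50% or more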
HSF-1 act: HSF-1 activators, primary screen, NIH3T3-HGL cells, MG132 stress, luminescence, single point; NIH3T3-HGL HSF-1 luciferase reporter, 8 h; 100% = twice DMSO control signal; activation, % at 9 µM; 300,000 compounds, 1.7% hits; AID 504408, 2011;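 active = mean replicate activation of at least 50% with a set share of replicates each reaching 50%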;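 note: 0% = median of the neutral control wells and 100% = twice that signal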
TWEAK-Fn14 inh: inhibitors of TWEAK-Fn14 signaling, primary screen, luciferase reporter cells, uHTS; TWEAK-stimulated Fn14 reporter cells, luciferase luminescence, 8 h; inhibition, % at 10 µM; 360,000 compounds, 2% hits; in the data active = inhibition above about 50%
LMP1 NFkB inh: EBV LMP1-driven NF-kappaB luciferase reporter inhibitors, primary screen, cell-based, luminescence, single point | 350,000 compounds, 0.69% hits | inhibition, % at 12.5 µM | AID 504558, 2011 | LMP1-induced NF-kappaB luciferase reporter cells; in the data active = inhibition above about 41%;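 note: 0% = neutral control wells and 100% = reference inhibitor control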
HSF1 inh: HSF1 inhibitors in luciferase reporter cells, primary screen, cell-based, NIH3T3, luminescence; activity change, negative = inhibition, % at 7.5 µM (by protocol); 300,000 compounds, 0.77% hits; NIH3T3-HGL HSE-luciferase, MG132-induced, luminescence 8 h; hits give low values;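 active = more than half of replicate wells show activity change below -50%, luminescence cut by over half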;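 note: luciferase reports HSF-1 transcriptional activity via heat shock element; 0% = median of DMSO wells and -100% = zero luminescence signal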
HSP90 inh: HSP90 inhibitors, primary screen, cell lysate, luminescence; inhibition, % at 5.6 µM; 290,000 compounds, 0.91% hits; Rabbit reticulocyte lysate, luciferase refolding luminescence, 3 h; Heat shock protein HSP 90 (rabbit reticulocyte lysate; luciferase refolding);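 active = inhibition above the screen-wide mean plus 3 SD, computed separately per campaign, cut at about 16% in these data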;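 note: 0% = DMSO wells and 100% = 60 µM geldanamycin wells; inhibitors lower the luminescence because luciferase stays unfolded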
The depositor's hits bear a star; . = not tested or not shown.

SMILES	TROY NFkB inh	HSF-1 act	TWEAK-Fn14 inh	LMP1 NFkB inh	HSF1 inh	HSP90 inh
Cc1ccc(-c2cc(C(=O)N3CCN(c4ccc(F)cc4)CC3)c3ccccc3n2)o1	16	2	8	0	13	1
COc1cc(/C=C/C(=O)Nc2ccc(OC)c(S(=O)(=O)N3CCOCC3)c2)ccc1OC(F)F	57*	.	50	21	.	.
O=S(=O)(Nc1ccc2c(c1)OCO2)c1cccs1	0	-3	-4	-4	0	1
COc1ccc(CN2C(=O)C(CC(=O)NCCCN(C)C)CC(C(=O)N(C)C)=C2C)cc1 (stereo not given)	4	.	-27	6	.	.
Cc1cccc(-c2cnc(C(O)c3ccc(F)c(C)c3)[nH]2)c1 (stereo not given)	-6	.	7	.	.	.
CN=C1SC(CC(=O)Nc2ccccc2F)C(=O)N1C (stereo not given)	-1	5	6	4	0	-3
CC1(C(=O)NS(=O)(=O)c2ccc3c(c2)CCO3)CCN1C(=O)Cc1ccc(-c2ccccc2)cc1 (stereo not given)	8	.	-11	.	.	.
COc1ccc(C(=O)NOCc2ccccc2)cc1	47	-30	86*	48*	-20	.
C[C@H](O)[C@@H]1C(=O)N2CCc3c([nH]c4ccccc34)[C@@H]2C[C@@H]1N(C)Cc1ccc(Cl)cc1	-18	.	-7	0	.	.
O=C(Nc1ccccc1O)c1cccc(S(=O)(=O)Nc2ccccc2O)c1	12	123*	13	-6	79	.
COc1ccc(OC)c(-c2c3cc(O)c(=O)cc-3oc3cc(O)c(O)cc23)c1	11	.	74*	31	.	5
CCC(C)NC(=O)c1csc2c1CCCCC2 (stereo not given)	-30	67*	-14	-10	19	-1
CN(CC(=O)O)S(=O)(=O)c1cc(Cl)ccc1Cl	57*	-15	39	-5	1	0
COc1ccc(NC(=O)Nc2nnc(CC(=O)Nc3ccccc3)s2)cc1	4	16	-26	-2	0	4
CC(O)(c1cccc(F)c1)c1nc(-c2cc(F)cc(F)c2)cs1 (stereo not given)	4	.	12	.	.	.
Cc1cc(=O)[nH]c(N/N=C/c2ccc(O)c(O)c2)n1	-24	61*	24	-3	17	0
CC(=O)c1cc(-c2ccccc2)n(CCC(=O)NC2CCCC2)c1C	-12	-11	5	-11	6	3
Cc1ccc(C2/C(=C(\O)c3cnn(-c4ccccc4)c3C)C(=O)C(=O)N2CCN(C)C)o1 (stereo not given)	18	66*	-13	-1	26	3
COc1ccc(C(O)c2ncc(-c3ccccc3C)[nH]2)cc1F (stereo not given)	-13	.	-27	.	.	.
CN(CCNC(=O)c1cccc(N2CCCC2=O)c1)Cc1ccccc1	1	-9	-25	5	3	-1
Cn1c(=Nc2ccc(N3CCOCC3)cc2)ccc2ccccc21	.	-8	72*	8	-11	-3
O=S1(=O)N[C@@H](Cc2ccccc2)COc2cc(N3CCN(Cc4ccccc4F)CC3)ccc21	-3	.	9	.	.	.
COC(=O)C(=Cc1ccc(-c2ccsc2C(=O)OC)o1)C(=O)OC	-27	43	26	6	31	5
COc1ccc(NC(=O)C2C(=O)NC3(C)CC2c2ccccc2O3)cc1 (stereo not given)	0	10	27	-5	-4	-4
O=C(COc1ccccc1Cl)N1CCc2ccccc21	-47	74*	-23	-17	57	1
CCCCC(=O)Nc1ccc(C(=O)NCCc2ccccc2)cc1	-33	26	-14	-9	2	5
O=C(Nc1ccc2c(c1)OCCO2)N1CCN(c2ccccc2)CC1	-64	-59	27	2	-57*	-4

Screens from PubChem.
